# Screening results deposited in PubChem by The Scripps Research Institute Molecular Screening Center.
# DAX1 inh-1: inhibitors of human orphan nuclear receptor DAX1 (NR0B1) | 340,000 tested, 0.99% active | P51843 | inhibition, % at 6.75 µM | HEK293 Gal4-DAX1 luciferase reporter, luminescence;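 active = inhibition above the mean over all tested compounds plus 3 SD, cut at about 4.2% in these data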;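 also: inhibition shows as a rise in luminescence from relieved DAX1 repression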
# hcDAF12 agonist: activators of H. contortus DAF-12 nuclear receptor; HEK293 hcDAF-12 lit1-tk-luc reporter, luminescence; 0% DMSO, 100% Δ7-dafachronic acid; activation, % at 6.8 µM; 370,000 tested, 1.4% active;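 active = activation above the mean of all tested compounds plus 3 SD, cut at about 5.5% in these data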
# ssDAF-12 act: S. stercoralis DAF-12 activation, primary screen; HEK293 ssDAF-12/GRIP1 lit1-tk-luc reporter, luminescence; % of 3 µM dafachronic acid response; 370,000 tested, 1% active; AID 652126; activation, % at 6.8 µM;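 active = activation above the mean over all tested compounds plus 3 SD, cut at about 0.9% in these data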
# DAX1 inh-2: inhibitors of DAX1 repression of SF-1 activated StAR promoter. AID 652010. HEK293T StAR-luciferase reporter, SF-1/DAX-1 repression relief. inhibition, % at 6.8 µM. 370,000 tested, 1.1% active;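 active = inhibition above the mean over all tested compounds plus 3 SD, cut at about 3.6% in these data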;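 also: higher inhibition means more luminescence from relief of DAX-1 repression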
# hgDAF-12 ag: activates the H. glycines DAF-12 receptor ligand-binding domain. activation, % at 6.8 µM. HEK293 GAL4-hgDAF12 UAS-luciferase reporter, agonist luminescence; normalized to butyrate control. 370,000 tested, 1.8% active;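 active = activation above a cutoff set at the mean of all screened compounds plus 3 SD, cut at about 10% in these data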
# AHR act: activators of human aryl hydrocarbon receptor; P35869; AHR-responsive luciferase reporter cells, luminescence; activation, % at 5 µM; 320,000 tested, 2.5% active; in the data active = activation above about 47%
# AHR act confirm: human AHR activation, confirmation; activation, % at 9 µM; 2,300 tested, 87% active; shares compounds with AHR act; AID 2845; human cells, AHR-responsive luciferase reporter, luminescence; in the data active = activation above about 49%;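 also: HepG2 hepatoma cells carrying a DRE-driven firefly luciferase reporter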
# PXR counter: PXR activation, counter-screen for AHR activators; shares compounds with AHR act; cell-based PXR reporter, luciferase luminescence; activation, % at 11.6 µM; 2,300 tested, 88% active; in the data active = activation above about 11%;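 also: human hepatoma DPX-2 cells expressing full-length human PXR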
# Target sequence (O75469 whole entry, looked up): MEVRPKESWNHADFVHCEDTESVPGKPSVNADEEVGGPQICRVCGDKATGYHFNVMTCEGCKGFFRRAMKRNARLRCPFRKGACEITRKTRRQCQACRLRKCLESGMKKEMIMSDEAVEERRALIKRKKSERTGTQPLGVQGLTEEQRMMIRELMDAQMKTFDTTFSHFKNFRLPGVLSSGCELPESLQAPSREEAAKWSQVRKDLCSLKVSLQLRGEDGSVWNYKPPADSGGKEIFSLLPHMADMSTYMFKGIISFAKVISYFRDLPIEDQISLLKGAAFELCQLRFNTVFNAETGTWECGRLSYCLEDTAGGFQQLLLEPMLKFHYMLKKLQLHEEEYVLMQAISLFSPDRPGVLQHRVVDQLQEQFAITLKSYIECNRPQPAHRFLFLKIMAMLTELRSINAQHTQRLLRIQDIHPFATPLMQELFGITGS
# Hits are given with their value; - = inactive; . = no result given. Rows were chosen to be rich in hits. Some 5.7% of all compounds tested hit in one or more screens of this group.
SMILES,DAX1 inh-1,hcDAF12 agonist,ssDAF-12 act,DAX1 inh-2,hgDAF-12 ag,AHR act,AHR act confirm,PXR counter
O=c1[nH]c(/C=C/c2ccccc2OC(F)F)nc2c1cnn2-c1ccccc1,-,-,-,-,-,85,-,33
C#CCN(CC=C)C(=O)c1cccc(OC2CCN(S(C)(=O)=O)CC2)c1,-,-,-,-,-,-,.,.
COc1ccc(CN(C)CC(=O)NCC(=O)Nc2c(C)cccc2C)cc1,-,-,-,-,-,-,.,.
O=C(COc1ncnc2scc(-c3ccc(F)cc3)c12)NCc1ccco1,-,-,-,-,-,-,.,.
COc1ccc(NC(=O)c2ccc(Cl)nc2)cc1S(=O)(=O)N1CCCCC1,-,-,-,-,-,121,85,63
CCOc1ccccc1OCCCC(=O)Nc1ccc(OC)nc1,-,-,-,-,-,-,.,.
O=C(Cn1c(=O)oc2ccccc21)N1CCN(c2ccccc2)CC1,-,-,-,-,-,-,.,.
Cc1cc(C)nc(N/N=C/c2ccccc2OCc2ccc([N+](=O)[O-])cc2)n1,-,-,-,-,-,-,.,.
CCCCCC(=O)Nc1nc(C)c(-c2csc(Nc3cc(OC)ccc3OC)n2)s1,-,-,-,-,-,84.3,82.0,72.6
COc1ccc(CN2CC[C@H]3C=CCc4cccc(c43)C2)cc1,-,-,-,-,-,82,-,26
COc1ccc(Nc2nc(N)nc(CSc3nnc(N)s3)n2)cc1,-,-,-,-,-,112,110,15
C/C(=N\NC(=O)c1c[nH]c2ccccc12)c1ccc(C)o1,-,5.7,2.7,-,-,82,119,17
COc1cccc(C(O)c2ncc(-c3cccc4ccccc34)[nH]2)c1 (centres undefined),.,-,-,-,-,.,.,.
CN(C)c1ccc(NC(=O)C(=O)NCCOc2ccccc2)cc1,-,-,-,-,-,-,.,.
COc1cc(NC(=O)c2cc(C3CC3)on2)c(OC)cc1Cl,-,6.4,-,-,-,95,110,14
Cc1ccc2nsnc2c1NC(=S)NC(=O)c1ccco1,-,-,-,-,-,97,111,15
C=CCNc1nc2ccccc2c(=O)[nH]1,-,-,-,-,-,94.2,-,-
NNc1nc2c(-c3ccc(F)cc3)nnn2c2ccccc12,-,6.4,1.3,-,10,102,128,35
N#Cc1ccc(C(=O)Nc2cc(S(=O)(=O)Nc3ccc(Cl)cc3)ccc2N2CCCCC2)cc1,-,-,-,-,-,105,58,119
O=C(c1cc2cc(F)ccc2[nH]1)N1CCc2ccccc2C1,-,-,-,-,-,82,110,46
COc1cccc(-c2nc(C(N)=O)c3[nH]c(=O)n(-c4cccc(Cl)c4)c3n2)c1OC,-,-,-,-,-,89.1,92.5,30.9
CCOC(=O)c1[nH]c2cc3c(cc2c1CCCN1C(=O)c2ccccc2C1=O)OCCO3,-,-,-,-,-,-,.,.
Cc1ccc(C2=NN(C(=O)CCC(=O)O)C(c3ccc4c(c3)OCO4)C2)cc1 (centres undefined),-,-,-,-,-,-,.,.
Cc1cc(NCCCn2ccnc2)n2nc(-c3ccc(Cl)cc3)cc2n1,-,-,-,-,-,134,110,18
COCCCNc1ccn2nc(-c3cccc(OCc4ccccc4)c3)cc2n1,.,-,-,-,-,.,.,.
SMILES,DAX1 inh-1,hcDAF12 agonist,ssDAF-12 act,DAX1 inh-2,hgDAF-12 ag,AHR act,AHR act confirm,PXR counter
Cc1cccc(NC(=S)Nc2cccc(C(F)(F)F)c2)n1,-,-,-,-,-,104,125,23
O=[N+]([O-])c1cc(-c2nc(-c3ccncc3)no2)ccc1Cl,-,-,-,-,-,-,.,.
C=CCNc1nc(N)c([N+](=O)[O-])c(Nc2ccccc2OC)n1,-,-,-,-,-,116,123,21
O=C(Nc1ccc(Br)cc1)C1OCCc2ccccc21 (centres undefined),-,-,-,-,-,103,107,116
Cc1ccc(N2CC(NS(=O)(=O)c3cccnc3)CC2=O)cc1C (centres undefined),-,-,-,-,-,-,.,.
C=C1c2cc3c(cc2NC(=S)N1Cc1ccccc1)OCO3,.,-,-,-,-,86.5,64.5,144.9
O=C1c2ccccc2C(=O)c2c1ncn2-c1ccccc1,-,-,-,-,-,87.2,129.7,32.6
Cc1nc(C)c(C(=O)N/N=C/c2c[nH]c3ccccc23)s1,-,.,.,.,.,84,47,.
Cc1c(=O)n(OCc2ccccc2F)c2ccccc2[n+]1[O-],-,-,-,-,-,94.1,139.4,26.1
O=C(N/N=C\c1ccc(Cl)cc1)c1sccc1-n1cccc1,-,-,-,-,-,96.5,123.5,23.6
CC(C)(CO)CNC(=O)CCc1nnc(CCCc2ccccc2)o1,-,-,-,-,-,-,.,.
Cc1ccc(-n2cc(C(=O)c3ccc(N4CCN(C)CC4)cc3)nn2)cc1Cl,-,-,-,-,-,90,-,15
CCN(CCO)c1ncnc2c1sc1nc(CC(C)C)c3c(c12)CC(C)(C)OC3,-,-,-,-,-,-,.,.
CCSc1nc2c([nH]c3ccccc32)c(=O)n1C,-,-,-,-,-,-,.,.
COc1cc(SC)ccc1C(=O)N1CCN(c2ccccc2OC)CC1,-,-,-,-,-,-,.,.
C/C(=C\C(=O)c1ccc(Br)cc1)NCc1ccccc1,-,-,-,-,-,95,-,27
CCOc1ccc(Nc2nc(-c3sc(N)nc3C)cs2)cc1,-,-,-,-,-,114.3,112.3,16.6
NC(=O)c1ccsc1NC(=O)COC(=O)c1nc(Cl)ccc1Cl,-,-,-,-,-,-,.,.
COc1ccc(/C=N/Nc2nc(N)cc(Cl)n2)cc1OC,-,-,-,-,-,89.0,72.3,16.3
Cc1nc(NCCOc2ccccc2)sc1C(=O)Nc1ccccc1,-,-,-,-,-,88,145,47
COc1ccc(NC(=O)/C(C#N)=C/c2ccc(Br)o2)cc1,-,-,-,-,-,-,.,.
C=CCN(c1ccccc1)S(=O)(=O)c1cccc(C(=O)Nc2cccc(C)n2)c1,-,-,-,-,-,-,.,.
COc1ccc(CCNC(=O)CCCn2c(SCC(N)=O)nc3cc4c(cc3c2=O)OCO4)cc1OC,.,-,-,-,-,-,.,.
CCCOc1ccc(-c2nc(OCC)c3ccccc3n2)cc1,-,-,-,-,-,-,.,.
